# Experimental data as given in the supplement of paper PMC4466140.
# B1: unnamed (peptide)
# chain: SKIRPTPRKPSRMAT
# B2: unnamed (peptide)
# chain: QGYPRQPQRPQRYHP
# Target: AgAbp1
# Test: SPOT peptide array binding signal intensity (averaged, normalized) (arbitrary units (background-subtracted, floor 0; scale differs between SH3 domains)); higher = stronger binding of the SH3 domain to the peptide
# How it was run: (§1)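 The binding signal is the normalized, background-subtracted spot intensity averaged over replicates; its arbitrary units differ between domains. It was obtained by incubating 10 μg/ml GST-fused SH3 domains from four yeast species overnight at 4°C in TBS-based blocking buffer on cellulose membranes with synthetic 15-mer peptides, cysteines replaced by serines, then detecting with anti-GST antibody, HRP anti-mouse secondary and luminol.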
row,Binder,SPOT peptide array binding signal intensity
1,B1,1550
2,B2,15.5

# Target: AgBbc1
# Test: as above
# How it was run: as §1
row,Binder,SPOT peptide array binding signal intensity
1,B1,642
2,B2,187

# Target: AgBem1-D1
# Test: as above
# How it was run: as §1
row,Binder,SPOT peptide array binding signal intensity
1,B1,47
2,B2,≤ 0

# Target: AgBzz1-D1
# Test: as above
# How it was run: as §1
row,Binder,SPOT peptide array binding signal intensity
1,B1,77
2,B2,8

# Target: AgBzz1-D2
# Test: as above
# How it was run: as §1
row,Binder,SPOT peptide array binding signal intensity
1,B1,53
2,B2,22.5

# Target: AgCyk3
# Test: as above
# How it was run: as §1
row,Binder,SPOT peptide array binding signal intensity
1,B1,3
2,B2,≤ 0

# Target: AgFus1
# Test: as above
# How it was run: as §1
row,Binder,SPOT peptide array binding signal intensity
1,B1,40
2,B2,≤ 0

# Target: AgHof1
# Test: as above
# How it was run: as §1
row,Binder,SPOT peptide array binding signal intensity
1,B1,69.2
2,B2,0.5

# Target: AgHse1
# Test: as above
# How it was run: as §1
row,Binder,SPOT peptide array binding signal intensity
1,B1,263
2,B2,17.5

# Target: AgLsb1
# Test: as above
# How it was run: as §1
row,Binder,SPOT peptide array binding signal intensity
1,B1,69.2
2,B2,≤ 0

# Target: AgLsb4
# Test: as above
# How it was run: as §1
row,Binder,SPOT peptide array binding signal intensity
1,B1,176
2,B2,47

# Target: AgMyo5
# Test: as above
# How it was run: as §1
row,Binder,SPOT peptide array binding signal intensity
1,B1,7
2,B2,≤ 0

# Target: AgNbp2
# Test: as above
# How it was run: as §1
row,Binder,SPOT peptide array binding signal intensity
1,B1,1050
2,B2,≤ 0

# Target: AgRvs167
# Test: as above
# How it was run: as §1
row,Binder,SPOT peptide array binding signal intensity
1,B1,9.17
2,B2,0.333

# Target: AgSho1
# Test: as above
# How it was run: as §1
row,Binder,SPOT peptide array binding signal intensity
1,B1,39.5
2,B2,≤ 0

# Target: AgSla1-D1-D2
# Test: as above
# How it was run: as §1
row,Binder,SPOT peptide array binding signal intensity
1,B1,100
2,B2,2

# Target: AgSla1-D3
# Test: as above
# How it was run: as §1
row,Binder,SPOT peptide array binding signal intensity
1,B1,23.8
2,B2,≤ 0

# Target: CaAbp1-D1
# Test: as above
# How it was run: as §1
row,Binder,SPOT peptide array binding signal intensity
1,B1,3050
2,B2,25.5

# Target: CaAbp1-D2
# Test: as above
# How it was run: as §1
row,Binder,SPOT peptide array binding signal intensity
1,B1,5280
2,B2,11

# Target: CaBbc1
# Test: as above
# How it was run: as §1
row,Binder,SPOT peptide array binding signal intensity
1,B1,806
2,B2,329

# Target: CaBem1-D1
# Test: as above
# How it was run: as §1
row,Binder,SPOT peptide array binding signal intensity
1,B1,34.5
2,B2,15

# Target: CaBzz1-D1
# Test: as above
# How it was run: as §1
row,Binder,SPOT peptide array binding signal intensity
1,B1,270
2,B2,144

# Target: CaBzz1-D2
# Test: as above
# How it was run: as §1
row,Binder,SPOT peptide array binding signal intensity
1,B1,208
2,B2,32.5

# Target: CaCyk3
# Test: as above
# How it was run: as §1
row,Binder,SPOT peptide array binding signal intensity
1,B1,108
2,B2,13

# Target: CaFus1
# Test: as above
# How it was run: as §1
row,Binder,SPOT peptide array binding signal intensity
1,B1,208
2,B2,≤ 0

# Target: CaHof1
# Test: as above
# How it was run: as §1
row,Binder,SPOT peptide array binding signal intensity
1,B1,2.5
2,B2,≤ 0

# Target: CaHse1
# Test: as above
# How it was run: as §1
row,Binder,SPOT peptide array binding signal intensity
1,B1,30.5
2,B2,≤ 0

# Target: CaLsb1
# Test: as above
# How it was run: as §1
row,Binder,SPOT peptide array binding signal intensity
1,B1,2.75
2,B2,≤ 0

# Target: CaLsb4
# Test: as above
# How it was run: as §1
row,Binder,SPOT peptide array binding signal intensity
1,B1,2040
2,B2,1180

# Target: CaMyo5
# Test: as above
# How it was run: as §1
row,Binder,SPOT peptide array binding signal intensity
1,B1,8.5
2,B2,≤ 0

# Target: CaNbp2
# Test: as above
# How it was run: as §1
row,Binder,SPOT peptide array binding signal intensity
1,B1,437
2,B2,≤ 0

# Target: CaRvs167
# Test: as above
# How it was run: as §1
row,Binder,SPOT peptide array binding signal intensity
1,B1,110
2,B2,2.5

# Target: CaRvs167-3
# Test: as above
# How it was run: as §1
row,Binder,SPOT peptide array binding signal intensity
1,B1,23
2,B2,≤ 0

# Target: CaSho1
# Test: as above
# How it was run: as §1
row,Binder,SPOT peptide array binding signal intensity
1,B1,60
2,B2,12.5

# Target: CaSla1-D1-D2
# Test: as above
# How it was run: as §1
row,Binder,SPOT peptide array binding signal intensity
1,B1,1470
2,B2,≤ 0

# Target: CaSla1-D3
# Test: as above
# How it was run: as §1
row,Binder,SPOT peptide array binding signal intensity
1,B1,104
2,B2,≤ 0

# Target: ScAbp1
# Test: as above
# How it was run: as §1
row,Binder,SPOT peptide array binding signal intensity
1,B1,1260
2,B2,10

# Target: ScBbc1
# Test: as above
# How it was run: as §1
row,Binder,SPOT peptide array binding signal intensity
1,B1,73.5
2,B2,40.2

# Target: ScBem1-D1
# Test: as above
# How it was run: as §1
row,Binder,SPOT peptide array binding signal intensity
1,B1,14
2,B2,2.5

# Target: ScBzz1-D1
# Test: as above
# How it was run: as §1
row,Binder,SPOT peptide array binding signal intensity
1,B1,32.5
2,B2,≤ 0

# Target: ScBzz1-D2
# Test: as above
# How it was run: as §1
row,Binder,SPOT peptide array binding signal intensity
1,B1,39
2,B2,11

# Target: ScCyk3
# Test: as above
# How it was run: as §1
row,Binder,SPOT peptide array binding signal intensity
1,B1,25
2,B2,≤ 0

# Target: ScFus1
# Test: as above
# How it was run: as §1
row,Binder,SPOT peptide array binding signal intensity
1,B1,21
2,B2,≤ 0

# Target: ScHof1
# Test: as above
# How it was run: as §1
row,Binder,SPOT peptide array binding signal intensity
1,B1,10
2,B2,0.75

# Target: ScHse1
# Test: as above
# How it was run: as §1
row,Binder,SPOT peptide array binding signal intensity
1,B1,1130
2,B2,≤ 0

# Target: ScLsb1
# Test: as above
# How it was run: as §1
row,Binder,SPOT peptide array binding signal intensity
1,B1,328
2,B2,9.5

# Target: ScLsb2
# Test: as above
# How it was run: as §1
row,Binder,SPOT peptide array binding signal intensity
1,B1,3.5
2,B2,≤ 0

# Target: ScLsb3
# Test: as above
# How it was run: as §1
row,Binder,SPOT peptide array binding signal intensity
1,B1,2130
2,B2,1040

# Target: ScLsb4
# Test: as above
# How it was run: as §1
row,Binder,SPOT peptide array binding signal intensity
1,B1,117
2,B2,25

# Target: ScMyo3
# Test: as above
# How it was run: as §1
row,Binder,SPOT peptide array binding signal intensity
1,B1,0.5
2,B2,≤ 0

# Target: ScMyo5
# Test: as above
# How it was run: as §1
row,Binder,SPOT peptide array binding signal intensity
1,B1,4
2,B2,≤ 0

# Target: ScNbp2
# Test: as above
# How it was run: as §1
row,Binder,SPOT peptide array binding signal intensity
1,B1,1100
2,B2,3.5

# Target: ScPex13
# Test: as above
# How it was run: as §1
row,Binder,SPOT peptide array binding signal intensity
1,B1,124
2,B2,29.5

# Target: ScRvs167
# Test: as above
# How it was run: as §1
row,Binder,SPOT peptide array binding signal intensity
1,B1,865
2,B2,≤ 0

# Target: ScSho1
# Test: as above
# How it was run: as §1
row,Binder,SPOT peptide array binding signal intensity
1,B1,346
2,B2,16

# Target: ScSla1-D1-D2
# Test: as above
# How it was run: as §1
row,Binder,SPOT peptide array binding signal intensity
1,B1,2180
2,B2,12

# Target: ScSla1-D3
# Test: as above
# How it was run: as §1
row,Binder,SPOT peptide array binding signal intensity
1,B1,202
2,B2,≤ 0

# Target: SpAbp1-D1
# Test: as above
# How it was run: as §1
row,Binder,SPOT peptide array binding signal intensity
1,B1,1300
2,B2,≤ 0

# Target: SpBbc1
# Test: as above
# How it was run: as §1
row,Binder,SPOT peptide array binding signal intensity
1,B1,27.5
2,B2,3.5

# Target: SpBzz1-D1
# Test: as above
# How it was run: as §1
row,Binder,SPOT peptide array binding signal intensity
1,B1,284
2,B2,226

# Target: SpBzz1-D2
# Test: as above
# How it was run: as §1
row,Binder,SPOT peptide array binding signal intensity
1,B1,1.5

# Target: SpCyk3
# Test: as above
# How it was run: as §1
row,Binder,SPOT peptide array binding signal intensity
1,B1,6

# Target: SpHof1
# Test: as above
# How it was run: as §1
row,Binder,SPOT peptide array binding signal intensity
1,B1,107

# Target: SpHof1-2
# Test: as above
# How it was run: as §1
row,Binder,SPOT peptide array binding signal intensity
1,B1,43

# Target: SpHof1-3
# Test: as above
# How it was run: as §1
row,Binder,SPOT peptide array binding signal intensity
1,B1,235

# Target: SpHse1
# Test: as above
# How it was run: as §1
row,Binder,SPOT peptide array binding signal intensity
1,B1,180

# Target: SpLsb1
# Test: as above
# How it was run: as §1
row,Binder,SPOT peptide array binding signal intensity
1,B1,5

# Target: SpLsb4
# Test: as above
# How it was run: as §1
row,Binder,SPOT peptide array binding signal intensity
1,B1,3850

# Target: SpMyo1
# Test: as above
# How it was run: as §1
row,Binder,SPOT peptide array binding signal intensity
1,B1,9.5

# Target: SpNbp2
# Test: as above
# How it was run: as §1
row,Binder,SPOT peptide array binding signal intensity
1,B1,178

# Target: SpPex13
# Test: as above
# How it was run: as §1
row,Binder,SPOT peptide array binding signal intensity
1,B1,30

# Target: SpRvs167
# Test: as above
# How it was run: as §1
row,Binder,SPOT peptide array binding signal intensity
1,B1,957

# Target: SpSla1-D1-D2
# Test: as above
# How it was run: as §1
row,Binder,SPOT peptide array binding signal intensity
1,B1,33

# Target: SpSla1-D3
# Test: as above
# How it was run: as §1
row,Binder,SPOT peptide array binding signal intensity
1,B1,49.5
